Experimental data reported in PubChem BioAssay AID1159580 (chemical genetic matrix, 2015).
Out of some 5,500 compounds screened, about 2,000 (36%) were called active. Roughly 18% stayed inconclusive and do not appear here. No stated cut-off is given here; in the data, active means normalized growth mostly below about 0.91 (no sharp cut-off); inconclusive means no clear call, values can overlap the other calls; inactive means mostly above about 0.92. The list shows a part of the results.

Experiment: chemical genetic growth profiling, strain panel (AID 1159580);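 further: tested at 20 µM; growth read once vehicle control cultures reached saturation at 30 °C; 1 = growth at the plate median or of vehicle wells; lower values mean less growth of the strain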
Details: growth OD
[1] = S. cerevisiae deletion strains, locus YDL101C, strain DUN1, hits give low values
[2] = S. cerevisiae deletion strains, locus YHR030C, strain SLT2, hits give low values

Measured: normalized growth

FC(F)(F)c1cc(Cl)c2nsnc2c1
inactive: S. cerevisiae deletion strains, locus YAL013W, strain DEP1, hits give low values 1 | S. cerevisiae deletion strains, locus YBR229C, strain ROT2, hits give low values 0.993 | [1] 1.01 | S. cerevisiae deletion strains, locus YDR150W, strain NUM1, hits give low values 1 | S. cerevisiae deletion strains, locus YEL061C, strain CIN8, hits give low values 0.99 | S. cerevisiae deletion strains, locus YGR078C, strain PAC10, hits give low values 0.997 | S. cerevisiae deletion strains, locus YGR229C, strain SMI1, hits give low values 1 | [2] 1.02 | S. cerevisiae deletion strains, locus YHR087W, strain rtc3, hits give low values 1.01 | S. cerevisiae deletion strains, locus YJL187C, strain SWE1, hits give low values 0.99 | S. cerevisiae deletion strains, locus YJR043C, strain POL32, hits give low values 0.998 | S. cerevisiae deletion strains, locus YJR075W, strain HOC1, hits give low values 0.985 | S. cerevisiae deletion strains, locus YLR039C, strain RIC1, hits give low values 0.991 | S. cerevisiae deletion strains, locus YLR058C, strain SHM2 (second series), hits give low values 0.993 | S. cerevisiae deletion strains, locus YLR085C, strain ARP6, hits give low values 1.01 | S. cerevisiae deletion strains, locus YLR262C, strain YPT6, hits give low values 0.974 | S. cerevisiae deletion strains, locus YML094W, strain GIM5, hits give low values 1.06 | S. cerevisiae deletion strains, locus YMR219W, strain ESC1, hits give low values 1 | S. cerevisiae deletion strains, locus YMR263W, strain SAP30, hits give low values 1 | S. cerevisiae deletion strains, locus YMR307W, strain GAS1, hits give low values 1.01 | S. cerevisiae deletion strains, locus YNL153C, strain GIM3, hits give low values 0.996 | S. cerevisiae deletion strains, locus YNL298W, strain CLA4 (second series), hits give low values 0.993 | S. cerevisiae deletion strains, locus YNL322C, strain KRE1, hits give low values 0.995 | S. cerevisiae deletion strains, locus YNR030W, strain Alg12, hits give low values 1.01 | S. cerevisiae deletion strains, locus YPL055C, strain LGE1, hits give low values 1.03 | S. cerevisiae deletion strains, locus YPL241C, strain CIN2, hits give low values 1.08 | S. cerevisiae deletion strains, locus YPR135W, strain CTF4, hits give low values 1.03 | S. cerevisiae strains, strain wild type, hits give low values 0.987

O=S(=O)(NCc1ccc(C(F)(F)F)cc1)c1cc(Br)c(Br)s1
inactive: S. cerevisiae deletion strains, locus YAR019C, strain CDC15, hits give low values 0.987 | S. cerevisiae deletion strains, locus YBL105C, strain PKC1, hits give low values 0.969 | S. cerevisiae deletion strains, locus YBR135W, strain CKS1, hits give low values 0.971 | S. cerevisiae deletion strains, locus YBR136W, strain MEC1, hits give low values 0.985 | S. cerevisiae deletion strains, locus YBR160W, strain CDC28, hits give low values 0.966 | S. cerevisiae deletion strains, locus YDL017W, strain CDC7, hits give low values 0.967 | S. cerevisiae deletion strains, locus YDL028C, strain MPS1, hits give low values 0.984 | [1] 0.975 | S. cerevisiae deletion strains, locus YDL108W, strain KIN28, hits give low values 0.974 | S. cerevisiae deletion strains, locus YDL132W, strain cdc53, hits give low values 0.973 | S. cerevisiae deletion strains, locus YDL214C, strain PRR2, hits give low values 0.786 | S. cerevisiae deletion strains, locus YDR052C, strain DBF4, hits give low values 0.979 | S. cerevisiae deletion strains, locus YDR054C, strain cdc34, hits give low values 0.973 | S. cerevisiae deletion strains, locus YDR226W, strain ADK1, hits give low values 0.984 | S. cerevisiae deletion strains, locus YDR477W, strain SNF1, hits give low values 0.856 | S. cerevisiae deletion strains, locus YER123W, strain YCK3, hits give low values 0.747 | S. cerevisiae deletion strains, locus YER133W, strain GLC7, hits give low values 0.794 | S. cerevisiae deletion strains, locus YFL009W, strain cdc4, hits give low values 0.979 | S. cerevisiae deletion strains, locus YFL029C, strain CAK1, hits give low values 0.982 | S. cerevisiae deletion strains, locus YFR003C, strain YPI1, hits give low values 0.974 | S. cerevisiae deletion strains, locus YFR019W, strain FAB1, hits give low values 0.845 | S. cerevisiae deletion strains, locus YFR028C, strain CDC14, hits give low values 0.967 | S. cerevisiae deletion strains, locus YGR040W, strain KSS1, hits give low values 0.818 | S. cerevisiae deletion strains, locus YGR052W, strain FMP48, hits give low values 0.729 | S. cerevisiae deletion strains, locus YGR092W, strain DBF2, hits give low values 0.801 | S. cerevisiae deletion strains, locus YHR079C, strain IRE1, hits give low values 0.813 | S. cerevisiae deletion strains, locus YHR205W, strain SCH9, hits give low values 0.618 | S. cerevisiae deletion strains, locus YIL147C, strain SLN1, hits give low values 0.98 | S. cerevisiae deletion strains, locus YJL095W, strain BCK1, hits give low values 0.741 | S. cerevisiae deletion strains, locus YJL128C, strain PBS2, hits give low values 0.924 | S. cerevisiae deletion strains, locus YJL157C, strain FAR1, hits give low values 0.872 | S. cerevisiae deletion strains, locus YJR016C, strain ILV3, hits give low values 0.98 | S. cerevisiae deletion strains, locus YJR066W, strain TOR1 (second series), hits give low values 0.794 | S. cerevisiae deletion strains, locus YJR066W, strain TOR1, hits give low values 0.689 | S. cerevisiae deletion strains, locus YKL067W, strain YNK1, hits give low values 0.835 | S. cerevisiae deletion strains, locus YKL193C, strain SDS22, hits give low values 0.967 | S. cerevisiae deletion strains, locus YKL203C, strain TOR2, hits give low values 0.851 | S. cerevisiae deletion strains, locus YLR133W, strain CKI1, hits give low values 0.839 | S. cerevisiae deletion strains, locus YLR403W, strain SFP1, hits give low values 0.808 | S. cerevisiae deletion strains, locus YML070W, strain DAK1, hits give low values 0.797 | S. cerevisiae deletion strains, locus YMR001C, strain CDC5, hits give low values 0.964 | S. cerevisiae deletion strains, locus YMR205C, strain PFK2 (second series), hits give low values 0.831 | S. cerevisiae deletion strains, locus YMR277W, strain FCP1, hits give low values 0.965 | S. cerevisiae deletion strains, locus YNL006W, strain LST8, hits give low values 0.98 | S. cerevisiae deletion strains, locus YNL020C, strain ARK1, hits give low values 0.838 | S. cerevisiae deletion strains, locus YNL161W, strain CBK1, hits give low values 0.969 | S. cerevisiae deletion strains, locus YNL183C, strain NPR1, hits give low values 0.659 | S. cerevisiae deletion strains, locus YNL207W, strain RIO2, hits give low values 0.977 | S. cerevisiae deletion strains, locus YNL222W, strain SSU72, hits give low values 0.967 | S. cerevisiae deletion strains, locus YNL307C, strain MCK1 (second series), hits give low values 0.846 | S. cerevisiae deletion strains, locus YOL078W, strain AVO1, hits give low values 0.969 | S. cerevisiae deletion strains, locus YOL136C, strain PFK27, hits give low values 0.811 | S. cerevisiae deletion strains, locus YOR061W, strain CKA2, hits give low values 0.848 | S. cerevisiae deletion strains, locus YOR119C, strain RIO1, hits give low values 0.772 | S. cerevisiae deletion strains, locus YOR231W, strain MKK1, hits give low values 0.792 | S. cerevisiae deletion strains, locus YOR329C, strain SCD5, hits give low values 0.969 | S. cerevisiae deletion strains, locus YPL031C, strain PHO85, hits give low values 0.774 | S. cerevisiae deletion strains, locus YPL153C, strain RAD53, hits give low values 0.716 | S. cerevisiae deletion strains, locus YPL204W, strain HRR25, hits give low values 0.795 | S. cerevisiae deletion strains, locus YPL209C, strain IPL1, hits give low values 0.973 | S. cerevisiae deletion strains, locus YPR025C, strain CCL1, hits give low values 0.965 | S. cerevisiae deletion strains, locus YPR106W, strain ISR1, hits give low values 0.97 | S. cerevisiae deletion strains, locus YPR111W, strain DBF20, hits give low values 0.982 | S. cerevisiae deletion strains, strain NNK1, hits give low values 0.968 | S. cerevisiae deletion strains, strain TSCII, hits give low values 0.97
active: [2] 0.645 | S. cerevisiae deletion strains, locus YHR082C, strain KSP1, hits give low values 0.607 | S. cerevisiae deletion strains, locus YKL048C, strain ELM1, hits give low values 0.791 | S. cerevisiae deletion strains, locus YKL101W, strain HSL1, hits give low values 0.714 | S. cerevisiae deletion strains, locus YLR113W, strain HOG1, hits give low values 0.721 | S. cerevisiae deletion strains, locus YPL256C, strain CLN2, hits give low values 0.728
